Drawing on PubChem BioAssay (EPA / NIEHS), this text covers outcome and AC50 for nine compounds.

Where “and” joins values, the source holds several entries; their conditions need not be identical. Identical values can stand only once. Inconclusive results are not listed. More than one record can exist for a structure, and the calls need not agree. Calls of active or inactive are those of the source. How the source made its calls, unless noted: active means hit-call score of the fitted dose curve at least 0.9, where 1 is the maximum; inconclusive means response in the unintended direction; inactive means score below 0.9.

Test [1] deals with Aryl hydrocarbon receptor (Homo sapiens) (UniProt P35869). Briefly: ATG_Ahr_CIS: Attagene CIS-FACTORIAL HepG2 Assay for human Aryl Hydrocarbon Receptor (Ahr) (AID 2282930; active means hit-call score of the fitted dose curve at least 0.9, where 1 is the maximum; inactive means score below 0.9). Conditions: HepG2 AhR cis-factorial reporter transcription; actives raise or lower the signal. The method, boiled down:
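HepG2, transient MRTU (cis) transfection, 24 h exposure. RNA → cDNA → PCR → 6-FAM primer extension → HpaI 2 h 37 C → CE. Fit: bidirectional, DMSO baseline.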

Test [2] can be described thus: ATG_E_Box_CIS: Attagene CIS-FACTORIAL HepG2 Assay for human Enhancer Box (E-box) (AID 2282936; active means hit-call score of the fitted dose curve at least 0.9, where 1 is the maximum; inactive means score below 0.9). The conditions noted are these: HepG2 E-box cis-reporter transcription, actives raise or lower the signal. The gist of the method: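 Cells: HepG2 (human liver), transient MRTU transfection. Exposure 24 h. RNA → oligo(dT) RT → PCR → 6-FAM label → HpaI → CE. Activity fitted both directions relative to DMSO.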

Test [3] is described as follows: ATG_GRE_CIS: Attagene CIS-FACTORIAL HepG2 Assay for human Glucocorticoid Response Elements (GRE) (AID 2282947; active means hit-call score of the fitted dose curve at least 0.9, where 1 is the maximum; inactive means score below 0.9). The conditions noted are these: HepG2 GRE cis-reporter, Attagene multiplex mRNA; actives raise or lower the signal. The method, boiled down: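 Transient MRTU transfection of human HepG2 liver cells; cis-regulated reporters report endogenous factors. 24 h dosing → RNA isolation → RT-PCR → 6-FAM primer extension → HpaI cut → CE fragment analysis. Bidirectional fit, DMSO negative control.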

Test [4] in a line: ATG_PPRE_CIS: Attagene CIS-FACTORIAL HepG2 Assay for human Peroxisome Proliferator-activated Response Element (PPRE) (AID 2282958; active means hit-call score of the fitted dose curve at least 0.9, where 1 is the maximum; inactive means score below 0.9). The conditions noted are these: HepG2 PPRE cis-element reporter, Attagene transcription factor profiling; actives raise or lower the signal. The method, boiled down: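 DMSO served as negative control and baseline for bidirectional curve fitting. Signal came from PPRE-regulated reporter mRNA in HepG2 cells, measured 24 h post-dosing by RT-PCR, 6-FAM primer extension and capillary electrophoresis.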

The nature of test [5]: ATG_M_19_TRANS: Attagene TRANS-FACTORIAL HepG2 Assay for M19 Transcription Factor (Internal Marker) (AID 2282974). Conditions: HepG2 Attagene TRANS-FACTORIAL M19 internal marker reporter. The method, boiled down: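 Multiplexed TRANS format: HepG2 liver cells bearing transient GAL4-UAS reporter units, chemical treatment 24 h, reporter transcripts quantified by RT-PCR plus capillary electrophoresis. DMSO defines baseline.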

Test [6] in a line: ATG_M_06_TRANS: Attagene TRANS-FACTORIAL HepG2 Assay for M06 Transcription Factor (Internal Marker) (AID 2282983).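 Further: reporter transcript level by RT-PCR then capillary electrophoresis fluorescence.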 Conditions: HepG2 Attagene TRANS M06 internal marker reporter. The gist of the method:
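Transfect HepG2 with MRTUs → dose compounds 24 h → isolate RNA, oligo(dT) RT → PCR with reporter primers → 6-FAM primer extension → HpaI digest → CE fragment analysis. Positive direction vs DMSO.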

The nature of test [7]: ATG_M_32_TRANS: Attagene TRANS-FACTORIAL HepG2 Assay for M32 Transcription Factor (Internal Marker) (AID 2282984).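 Further: transcript level of a background control reporter unit measured by RT-PCR and capillary electrophoresis.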 The conditions noted are these: HepG2 Attagene TRANS M32 internal marker reporter. The method, boiled down: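 Measures reporter mRNA induction in human HepG2 liver cells after 24 h chemical treatment. Transcripts from transiently transfected GAL4-UAS reporter units are amplified, fluorescently labelled and sized by capillary electrophoresis; gain of signal relative to DMSO.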

Test [8] in a line: ATG_NFI_CIS: Attagene CIS-FACTORIAL HepG2 Assay for human Nuclear Factor I (NFI) (AID 2282989; active means hit-call score of the fitted dose curve at least 0.9, where 1 is the maximum; inactive means score below 0.9). Conditions: HepG2 cis-regulatory reporter, NFI response element transcription; actives raise or lower the signal. The gist of the method: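 HepG2 cells transiently transfected with cis-element-driven multiplexed reporter transcription units, dosed for 24 h. Reporter mRNA quantified by RT-PCR, fluorescent labelling, HpaI digestion and capillary electrophoresis; bidirectional fit versus DMSO baseline.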

Test [9] addresses Peroxisome proliferator-activated receptor gamma (Homo sapiens) (UniProt P37231). The experiment in a line: ATG_PPARg_TRANS: Attagene TRANS-FACTORIAL HepG2 Assay for human Peroxisome Proliferator-activated Receptor-gamma (PPARg) (AID 2283007). The method, boiled down:
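Chimeric NR-Gal4 transactivation is measured in transiently transfected HepG2 cells by reporter mRNA induction at 24 h. Detection uses RT-PCR with fluorescent labelling and capillary electrophoresis; DMSO defines baseline.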

The target of test [10] is Retinoic acid receptor RXR-alpha (Homo sapiens) (UniProt P19793). Briefly: ATG_RXRa_TRANS: Attagene TRANS-FACTORIAL HepG2 Assay for human Retinoid X Receptor alpha (RXRa) (AID 2283012). The gist of the method: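 HepG2 cells transiently transfected with GAL4-UAS reporter units and chimeric RXRa-Gal4 protein, treated 24 h. Reporter mRNA measured by RT-PCR, fluorescent labelling, HpaI digestion and capillary electrophoresis. Induction fitted against DMSO.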
Retinoic acid receptor RXR-alpha (Homo sapiens), sequence (P19793 whole entry, looked up, the tested form may be a part): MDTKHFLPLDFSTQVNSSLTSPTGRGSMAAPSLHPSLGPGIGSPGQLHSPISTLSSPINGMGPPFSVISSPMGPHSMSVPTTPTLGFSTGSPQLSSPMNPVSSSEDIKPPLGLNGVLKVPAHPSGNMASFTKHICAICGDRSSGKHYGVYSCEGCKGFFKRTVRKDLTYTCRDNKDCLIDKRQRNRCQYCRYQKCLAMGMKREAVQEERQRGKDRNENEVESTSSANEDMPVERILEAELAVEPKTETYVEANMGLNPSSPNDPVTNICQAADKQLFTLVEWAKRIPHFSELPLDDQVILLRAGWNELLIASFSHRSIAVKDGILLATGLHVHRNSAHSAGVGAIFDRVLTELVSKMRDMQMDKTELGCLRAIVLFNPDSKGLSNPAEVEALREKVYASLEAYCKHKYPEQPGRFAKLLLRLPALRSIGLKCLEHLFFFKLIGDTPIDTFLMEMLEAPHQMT

The target of test [11] is Cellular tumor antigen p53 (Homo sapiens) (UniProt P04637). The experiment in a line: TOX21_p53_BLA_p2_ratio: Tox21 HCT-116 p53 Agonism Beta-lactamase Assay, Ratio, Phase 2 (AID 2283592). The method, boiled down:
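HCT116 p53-bla; 4000 cells/well; 5 h pre-incubation; cpd in DMSO, 217-fold dilution; 16 h 37C/5% CO2; CCF4-AM 2 h RT; Ex 405, Em 460/530 ratio; DMSO = baseline; positive fitting direction.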

Test [12] shares this target. The experiment in a line: TOX21_p53_BLA_p5_ratio: Tox21 HCT-116 p53 Agonism Beta-lactamase Assay, Ratio, Phase 5 (AID 2283599). The gist of the method:
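Beta-lactamase reporter ratio (blue 460 nm over green 530 nm, 405 nm excitation) after 2 h CCF4-AM loading, in HCT-116 cells exposed 16 h at 37 C to compounds pinned at 217-fold dilution. Increases relative to DMSO baseline scored.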

The nature of test [13]: TOX21_p53_BLA_p5_viability: Viability Assessment in the Tox21 HCT-116 p53 Agonism Beta-lactamase Assay, Phase 5 (AID 2283600). The gist of the method: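 4000 cells/well; 5 h pre-incubation; DMSO compounds pin-transferred, 217-fold dilution; 16 h, 37C/5% CO2; CCF4-AM 2 h RT; CellTiter-Glo 30 min RT; luminescence.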
The nature of test [14]: ATG_AP_1_CIS: Attagene CIS-FACTORIAL HepG2 Assay for human Activator Protein 1 (AP-1) (AID 2282931; active means hit-call score of the fitted dose curve at least 0.9, where 1 is the maximum; inactive means score below 0.9). The conditions noted are these: HepG2 Attagene cis-factorial AP-1 reporter mRNA; actives raise or lower the signal. The gist of the method: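 We transfected HepG2 cells transiently with a set of cis-regulated reporter transcription units, dosed them for 24 h, and quantified reporter mRNA via RT-PCR and capillary electrophoresis, scoring gain or loss of signal relative to DMSO.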

A short description of test [15]: ATG_M_61_CIS: Attagene CIS-FACTORIAL HepG2 Assay for M61 Transcription Factor (Internal Marker) (AID 2282937; active means hit-call score of the fitted dose curve at least 0.9, where 1 is the maximum; inactive means score below 0.9). Conditions: HepG2 Attagene CIS-FACTORIAL M61 internal marker reporter; actives raise or lower the signal. The gist of the method:
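Multiplexed reporter mRNA assay, HepG2 human hepatoma cells, 24 h treatment. Signal: FAM-labelled, HpaI-digested RT-PCR fragments by CE. Fit: bidirectional, baseline DMSO.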

Test [16] has as its target human Retinoid X Receptor beta (RXRb), RXRB (gene 6257) (UniProt P28702). The experiment in a line: ATG_RXRb_TRANS: Attagene TRANS-FACTORIAL HepG2 Assay for human Retinoid X Receptor beta (RXRb) (AID 2283013). The gist of the method:
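HepG2 cells were transiently transfected with multiplexed GAL4-UAS reporters and a chimeric RXRb-Gal4 construct, then exposed for 24 h. Reporter mRNA was quantified by RT-PCR, FAM labeling, HpaI digestion and capillary electrophoresis; gain of signal was scored against DMSO.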

Test [17] can be described thus: ACEA_ER_AUC_viability: ACEA Biosciences xCELLigence Real-Time Cell Analysis on Estrogen Receptor Agonism for Viability (AID 2283782).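 Further: continuous compound exposure with impedance area under curve over 80 h; hit means loss of impedance signal meaning reduced cell growth or viability.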 The method, boiled down: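 T-47D; phenol red-free RPMI1640 + 10% CS-FBS; 8 conc., 1:4 serial, max 100 uM final, ≤0.5% DMSO; n = 2; continuous exposure; impedance monitored to 80 h post-dose; AUC vs DMSO.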
Test [18] concerns the target Hypoxia-inducible factor 1-alpha (Homo sapiens) (UniProt Q16665). Briefly: ATG_HIF1a_CIS: Attagene CIS-FACTORIAL HepG2 Assay for human Hypoxia Inducible Factor 1 (HIF1A) (AID 2282951; active means hit-call score of the fitted dose curve at least 0.9, where 1 is the maximum; inactive means score below 0.9). Conditions: HepG2 Attagene cis-factorial HIF1a reporter transcription; actives raise or lower the signal. The gist of the method:
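Cis-element reporter constructs were transiently transfected into HepG2 cells, which were treated for 24 h; reporter RNA was reverse-transcribed, amplified, labelled and resolved by capillary electrophoresis.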

Test [19] deals with Cellular tumor antigen p53 (Homo sapiens) (UniProt P04637). The experiment in a line: TOX21_p53_BLA_p4_ratio: Tox21 HCT-116 p53 Agonism Beta-lactamase Assay, Ratio, Phase 4 (AID 2283601). The gist of the method:
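Signal is the blue/green (460nm/530nm) ratio of cleaved versus uncleaved CCF4-AM substrate, read after 2 h substrate loading. Cells were HCT116 carrying the p53-responsive beta-lactamase reporter, dosed 16 h at 37C, 5% CO2; CellTiter-Glo measured in parallel.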

Test [20] can be described thus: ATG_PBREM_CIS: Attagene CIS-FACTORIAL HepG2 Assay for human Phenobarbital-responsive Enhancer Module (PBREM) (AID 2282955; active means hit-call score of the fitted dose curve at least 0.9, where 1 is the maximum; inactive means score below 0.9). The conditions noted are these: HepG2 PBREM cis-reporter, Attagene multiplexed transcription; actives raise or lower the signal. The gist of the method:
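Multiplexed cis-reporter readout in human hepatoma HepG2 cells; PBREM-regulated transcript quantified after 24 h exposure by fluorescent RT-PCR fragment analysis. Signal changes up or down fitted relative to DMSO.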

Hypoxia-inducible factor 1-alpha (Homo sapiens), sequence (Q16665 whole entry, looked up): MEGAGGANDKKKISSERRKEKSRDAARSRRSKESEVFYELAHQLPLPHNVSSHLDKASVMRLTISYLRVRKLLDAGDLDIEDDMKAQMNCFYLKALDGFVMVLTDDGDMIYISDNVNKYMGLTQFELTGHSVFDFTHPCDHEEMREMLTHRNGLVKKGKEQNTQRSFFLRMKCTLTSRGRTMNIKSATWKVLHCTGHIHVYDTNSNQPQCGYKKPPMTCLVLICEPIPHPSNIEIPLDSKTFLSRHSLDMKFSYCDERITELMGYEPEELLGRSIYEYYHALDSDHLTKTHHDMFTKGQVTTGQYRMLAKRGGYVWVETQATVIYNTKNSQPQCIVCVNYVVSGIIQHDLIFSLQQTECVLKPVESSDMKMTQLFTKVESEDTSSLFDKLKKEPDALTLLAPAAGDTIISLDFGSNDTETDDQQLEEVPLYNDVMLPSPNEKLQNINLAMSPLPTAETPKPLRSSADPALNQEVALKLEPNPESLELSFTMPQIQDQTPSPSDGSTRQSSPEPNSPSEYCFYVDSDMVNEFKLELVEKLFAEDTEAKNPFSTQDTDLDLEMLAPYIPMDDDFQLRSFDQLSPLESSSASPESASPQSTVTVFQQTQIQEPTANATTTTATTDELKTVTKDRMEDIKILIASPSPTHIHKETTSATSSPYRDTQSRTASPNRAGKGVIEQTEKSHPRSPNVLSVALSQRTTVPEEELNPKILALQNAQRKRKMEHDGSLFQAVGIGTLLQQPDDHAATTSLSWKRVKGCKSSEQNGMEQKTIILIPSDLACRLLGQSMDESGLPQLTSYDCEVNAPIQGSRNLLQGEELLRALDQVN
Peroxisome proliferator-activated receptor gamma (Homo sapiens), sequence (P37231 whole entry, looked up, the tested form may be a part): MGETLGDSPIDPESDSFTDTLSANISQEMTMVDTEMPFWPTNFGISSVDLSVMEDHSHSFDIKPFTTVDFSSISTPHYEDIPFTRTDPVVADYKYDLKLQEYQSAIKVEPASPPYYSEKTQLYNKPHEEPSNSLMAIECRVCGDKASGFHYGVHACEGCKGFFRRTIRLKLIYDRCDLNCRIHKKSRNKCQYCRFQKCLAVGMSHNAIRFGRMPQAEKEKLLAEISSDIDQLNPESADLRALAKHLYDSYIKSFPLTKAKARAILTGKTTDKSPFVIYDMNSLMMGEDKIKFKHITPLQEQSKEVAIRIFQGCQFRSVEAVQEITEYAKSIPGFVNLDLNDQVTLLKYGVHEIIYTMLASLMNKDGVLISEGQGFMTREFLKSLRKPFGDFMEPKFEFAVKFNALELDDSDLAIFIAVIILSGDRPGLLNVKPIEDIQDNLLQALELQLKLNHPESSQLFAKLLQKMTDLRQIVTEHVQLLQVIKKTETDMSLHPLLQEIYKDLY
human Retinoid X Receptor beta (RXRb), RXRB (gene 6257), sequence (P28702 whole entry, looked up, the tested form may be a part): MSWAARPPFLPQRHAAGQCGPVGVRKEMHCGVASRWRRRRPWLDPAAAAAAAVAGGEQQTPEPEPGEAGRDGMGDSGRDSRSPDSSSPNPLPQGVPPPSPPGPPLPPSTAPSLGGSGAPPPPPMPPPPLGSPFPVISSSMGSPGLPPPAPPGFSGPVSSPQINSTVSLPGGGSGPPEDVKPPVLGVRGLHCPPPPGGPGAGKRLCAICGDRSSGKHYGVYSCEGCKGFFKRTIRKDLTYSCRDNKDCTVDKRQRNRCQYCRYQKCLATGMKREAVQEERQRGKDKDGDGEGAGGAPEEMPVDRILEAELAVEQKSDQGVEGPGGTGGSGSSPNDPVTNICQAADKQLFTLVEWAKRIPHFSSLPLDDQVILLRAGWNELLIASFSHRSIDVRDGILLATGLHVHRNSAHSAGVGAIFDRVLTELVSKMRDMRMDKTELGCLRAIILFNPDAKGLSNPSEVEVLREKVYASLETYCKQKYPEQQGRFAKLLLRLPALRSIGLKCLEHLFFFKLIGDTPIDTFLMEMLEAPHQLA
Cellular tumor antigen p53 (Homo sapiens), sequence (P04637 whole entry, looked up): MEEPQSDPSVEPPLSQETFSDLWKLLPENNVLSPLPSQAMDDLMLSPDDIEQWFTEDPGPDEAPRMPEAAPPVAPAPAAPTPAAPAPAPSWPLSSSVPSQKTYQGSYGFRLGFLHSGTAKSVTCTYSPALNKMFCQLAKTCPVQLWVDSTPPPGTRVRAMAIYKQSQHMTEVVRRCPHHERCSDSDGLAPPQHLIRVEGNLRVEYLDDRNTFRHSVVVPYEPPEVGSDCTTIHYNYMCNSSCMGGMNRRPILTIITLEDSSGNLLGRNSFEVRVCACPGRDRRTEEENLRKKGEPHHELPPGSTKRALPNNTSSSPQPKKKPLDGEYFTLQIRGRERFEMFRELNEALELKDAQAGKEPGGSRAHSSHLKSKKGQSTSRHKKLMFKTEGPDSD
Aryl hydrocarbon receptor (Homo sapiens), sequence (P35869 whole entry, looked up): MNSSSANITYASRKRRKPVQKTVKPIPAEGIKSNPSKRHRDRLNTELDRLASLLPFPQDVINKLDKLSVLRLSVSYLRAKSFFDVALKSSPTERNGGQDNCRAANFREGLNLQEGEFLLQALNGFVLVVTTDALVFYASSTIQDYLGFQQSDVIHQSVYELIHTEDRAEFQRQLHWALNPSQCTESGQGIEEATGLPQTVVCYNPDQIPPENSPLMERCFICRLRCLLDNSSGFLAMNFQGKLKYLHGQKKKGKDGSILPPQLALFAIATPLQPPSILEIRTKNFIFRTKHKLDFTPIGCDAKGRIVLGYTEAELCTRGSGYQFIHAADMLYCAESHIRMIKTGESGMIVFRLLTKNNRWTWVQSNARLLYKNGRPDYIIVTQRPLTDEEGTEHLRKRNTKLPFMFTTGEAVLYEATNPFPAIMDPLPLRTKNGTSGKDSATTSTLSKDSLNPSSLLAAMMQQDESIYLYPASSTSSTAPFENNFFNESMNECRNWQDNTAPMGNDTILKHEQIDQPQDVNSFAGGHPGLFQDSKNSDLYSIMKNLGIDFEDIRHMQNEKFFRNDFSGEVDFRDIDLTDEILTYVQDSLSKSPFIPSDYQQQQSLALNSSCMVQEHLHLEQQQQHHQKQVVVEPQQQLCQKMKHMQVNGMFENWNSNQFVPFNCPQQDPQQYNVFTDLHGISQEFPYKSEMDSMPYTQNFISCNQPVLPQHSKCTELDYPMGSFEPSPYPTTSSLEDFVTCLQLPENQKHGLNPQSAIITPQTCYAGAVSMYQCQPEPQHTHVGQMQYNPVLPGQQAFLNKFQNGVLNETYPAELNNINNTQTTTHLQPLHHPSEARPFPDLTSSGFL

As for `CCOC(=O)N(C)N=O`, the result in test [1], in test [2], in test [3], in test [4], in test [5] and in test [6] was inactive. Moreover, the result in test [7], in test [8], in [9], in test [10], in test [11] and in [12] was inactive. Also, the outcome in test [13] was inactive.
Consider `O=S(=O)(O)O`, for which the compound was called inactive in test [1], in [14], in test [15], in test [6], in test [8] and in test [10]. The outcome in test [16] was inactive. For the same compound, in [17], the AC50 (commonly the concentration at which the activity in the assay is half-maximal) is 6.09 µM (active).
With `C#CC1(O)CCCCC1`, the outcome in test [1], in test [2], in test [18], in [6], in test [7] and in test [8] was inactive. Also, the call in test [16], in test [11], in test [12] and in test [19] was inactive. Moreover, the AC50 in test [17] was 61.7 µM (active).
On to `CC(O)CN(CC(C)O)CC(C)O` (centres undefined), for which the compound was classed as inactive in test [14], in test [2], in test [15], in test [3], in [18] and in [20]. Further, the outcome in test [5], in test [7], in test [8], in [11], in [12] and in [19] was inactive. Besides, in test [17], the result was inactive.
On to `c1ccc2c(c1)CCCC2`, for which the compound was called inactive in test [1], in [2], in [15], in test [3], in [18] and in [20]. The outcome in test [5], in [7], in test [8], in [10], in test [11] and in test [12] was inactive. Also, the result in [13], in test [19] and in test [17] was inactive.
As to `CCOP(O)OCC`, the outcome in [2], in test [15], in test [3], in [20], in test [4] and in test [6] was inactive. Also, the outcome in test [7], in test [8], in test [9] and in test [10] was inactive.
On to `O=C1C(Cl)=C(Cl)C(=O)C(Cl)=C1Cl`, for which the AC50 was 130 µM (active) in test [14]; 100 µM (active) in test [18]; 13.7 µM (active) in [11]; 15.4 µM (active) and 34.8 µM (active) in test [12]; 57.6 µM (active) and 56.4 µM (active) in [13]; 84.7 µM (active) in [19]. The half-maximal activity concentration (AC50) in test [17] is 81.6 µM (active). The outcome in [3], in test [20], in test [4], in test [6], in test [7] and in test [8] was inactive. Further, the call in [9], in test [10], in [16], in [11] and in test [19] was inactive.
On to `ClC1=C(Cl)[C@]2(Cl)[C@@H]3[C@@H](Cl)[C@H](Cl)C[C@@H]3[C@@]1(Cl)C2(Cl)Cl`, for which the call in test [14], in test [15], in test [3], in test [20], in test [4] and in test [5] was inactive. For the same compound, the result in test [7], in test [8], in test [9], in test [16] and in [17] was inactive.
As to `O=C(CCl)c1ccccc1`, the AC50 in test [14] was 59.3 µM (active); in test [3], 8.88 µM (active); in test [9], 16.4 µM (active); in test [16] it was 33.4 µM (active); in [17] it was 10.9 µM (active). In addition, the call in test [15], in test [18], in test [4], in [5], in [6] and in test [8] was inactive. For the same compound, the outcome in [11], in [12], in test [13] and in test [19] was inactive.
